Measurements reported in article PMC7819943, “Rice protein-binding microarrays: a tool to detect cis-acting elements near promoter regions in rice”.
Whole data set: some 35,000 sequences, median “fluorescence intensity (a.u.)” near 10,000, cut for the highest 2% near 52,000. Shown is part of a subset that was picked to be rich in the highest values.

Target: T1, OsWOX13 (Oryza sativa, UniProt Q5QMM3 1-267)
T1 sequence: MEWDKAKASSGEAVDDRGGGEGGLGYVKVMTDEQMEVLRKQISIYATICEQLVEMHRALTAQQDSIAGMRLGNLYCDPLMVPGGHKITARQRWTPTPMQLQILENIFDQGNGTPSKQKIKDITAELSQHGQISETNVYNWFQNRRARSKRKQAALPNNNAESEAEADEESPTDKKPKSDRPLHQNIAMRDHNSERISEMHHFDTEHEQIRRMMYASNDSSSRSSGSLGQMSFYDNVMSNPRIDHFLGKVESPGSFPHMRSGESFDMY
Assay: protein-binding microarray (RPBM); PBS, 2% BSA, 51.3 ng/ul salmon testes DNA, 50 uM zinc acetate, 200 nM TF, 25 C, 1 h; high values mean tight binding
Conditions: protein: recombinant; tags: N-terminal polyhistidine and DsRed monomer fusion (pET32a); label: CyDye5-dUTP incorporated in the synthesized complementary strand; 3' TTTTT single-stranded linker to array surface; dsDNA, one strand shown
Outline: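 Per-feature fluorescence intensity (arbitrary units), read on an Axon 4000B scanner, is the binding signal. Transcription factors carrying an N-terminal polyhistidine tag and DsRed fusion were expressed in E. coli BL21-CodonPlus and purified on Ni–NTA. A custom Agilent array, made double-stranded by primer extension with Cy5-dUTP and blocked with 2% BSA, was incubated with 200 nM protein in PBS, 2% BSA, salmon testes DNA and 50 µM zinc acetate at 25 °C for 1 h and then washed.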

Sequence | binding signal
TATTGATTGGTTCAGATGGAGACATGTGCAACTTCGTGCTCGGAGTCACCTAGTGCAG | 61700 fluorescence intensity (a.u.)
CCGCGATTACAATTAGCGCCGGATTAACCCTGCAATTAGCCGGAGTCACCTAGTGCAG | 20500 fluorescence intensity (a.u.)
CCCTTGTTTCTGTTTTGATTGCAACCTAAGAGACTCTTGACGGAGTCACCTAGTGCAG | 6270 fluorescence intensity (a.u.)
TTAATTATTTGAGCAAATTTAATGGGATGAGGGAATGATGCGGAGTCACCTAGTGCAG | 24800 fluorescence intensity (a.u.)
CAAAATTGAAAACTTCTTATTTGAAATTCAAAACTTTCAACGGAGTCACCTAGTGCAG | 10200 fluorescence intensity (a.u.)
GTTTTAGCTAATATTTAATTAATCATGTGCTAATGAGCTACGGAGTCACCTAGTGCAG | 8590 fluorescence intensity (a.u.)
AATTTAATTAATTATGACTTCAGCTTGGTAGGTTCAGTTGCGGAGTCACCTAGTGCAG | 53000 fluorescence intensity (a.u.)
ACCCAGTAATTTCCAAATCTAAAGATAGGAGATTTTAGGACGGAGTCACCTAGTGCAG | 6740 fluorescence intensity (a.u.)
CAAACAGTCAATTAGGCCTAAACAAGTTGCTACGAGCTAGCGGAGTCACCTAGTGCAG | 33200 fluorescence intensity (a.u.)
CCAAATTTAATTTTACCTATTTTAAATGTGGCGATATATCCGGAGTCACCTAGTGCAG | 17900 fluorescence intensity (a.u.)
ATTTGATTTAAAACCTCAGTTTTCGATTGAGAGAAAATATCGGAGTCACCTAGTGCAG | 4350 fluorescence intensity (a.u.)
ATAACTATTTAATTGACATGCAATAAATATAAATGGGTAGCGGAGTCACCTAGTGCAG | 52600 fluorescence intensity (a.u.)
CTGATTGGCCATGAGTCCAGAGATAGCATTGAACACAGGACGGAGTCACCTAGTGCAG | 32400 fluorescence intensity (a.u.)
TTATCCAAAACGTCAATTAATATAGAACTAGAGTGAGTACCGGAGTCACCTAGTGCAG | 4500 fluorescence intensity (a.u.)
TATAATTATTAATAATTAATTAATTATATATTAATTATTTCGGAGTCACCTAGTGCAG | 26700 fluorescence intensity (a.u.)
TACCGATAATTTGTTATAGATCCCTAGACGTACATTCCTCCGGAGTCACCTAGTGCAG | 19900 fluorescence intensity (a.u.)
TTGACTTGTACATAGTAATGATTGGCAGGTAATGACGTACCGGAGTCACCTAGTGCAG | 24100 fluorescence intensity (a.u.)
CACCATTGCATGATTGCATCTGCATCACTGCATGCCAACGCGGAGTCACCTAGTGCAG | 5680 fluorescence intensity (a.u.)
CGCTTAATGACTTCACTTTGTCCTCGGATGATTTGCGTCCCGGAGTCACCTAGTGCAG | 11700 fluorescence intensity (a.u.)
GCTATGATTGTCTTTAGGGTATCTAATAATTGTGGTTTGACGGAGTCACCTAGTGCAG | 21700 fluorescence intensity (a.u.)
ATTAATTAAAATCGCGCCCAATTAATCATTTAATCCATCCCGGAGTCACCTAGTGCAG | 40700 fluorescence intensity (a.u.)

Sequence | binding signal
GTGATTGATGTAAATGCCTTAACGGTCCAGCACCTCAGCTCGGAGTCACCTAGTGCAG | 61200 fluorescence intensity (a.u.)
GTTTTCCTAATTAATTGCTAGCTCGATTTGCTCGGTGATCCGGAGTCACCTAGTGCAG | 29900 fluorescence intensity (a.u.)
ACGTAATTATAGCTTATTTTGTTATGAGTTATTTTATCACCGGAGTCACCTAGTGCAG | 24500 fluorescence intensity (a.u.)
CCATTAGATTAGCACTAATTATCATACTTAGTCATTAGCTCGGAGTCACCTAGTGCAG | 59100 fluorescence intensity (a.u.)
GTGAAAATGATTGGTCTTTTGATTAACATATGCAGCTTATCGGAGTCACCTAGTGCAG | 53300 fluorescence intensity (a.u.)
ATGTTGATTGGAGTCTGATAACTTGTCACTGGATGACATGCGGAGTCACCTAGTGCAG | 61700 fluorescence intensity (a.u.)
AATCAATCAATTAGTTAGAGATCAAGTTATTAGTGTCCAACGGAGTCACCTAGTGCAG | 31100 fluorescence intensity (a.u.)
CTGATGTGATTACGTCTATCCAGTATAATCCCTCTGGTTTCGGAGTCACCTAGTGCAG | 31700 fluorescence intensity (a.u.)
TTTGTTGCTTTACTTGGGAGATTGATCGCTAAACGAGTCACGGAGTCACCTAGTGCAG | 3150 fluorescence intensity (a.u.)
GTCTCTTTGAAATTGAAATTGGGCCTCATTTAGTCTGTTACGGAGTCACCTAGTGCAG | 3500 fluorescence intensity (a.u.)
GTGATGATTTATTTTCGAACTATCTAGCTATTTATCTAGACGGAGTCACCTAGTGCAG | 9370 fluorescence intensity (a.u.)
TCATTAATTAATTAATTACAGTGGTAGATGATGATGTAGTCGGAGTCACCTAGTGCAG | 64000 fluorescence intensity (a.u.)
GAAGTTTAATTATCATAAGATTGTGATGGTTATGTATGGTCGGAGTCACCTAGTGCAG | 31700 fluorescence intensity (a.u.)
GGTGATTAGACCGGTGATCTATACCGGTCAGACCGATAGCCGGAGTCACCTAGTGCAG | 47800 fluorescence intensity (a.u.)
CTCATGATTTACGGCTGCTGGCCGCCGGGCTATTTAACCACGGAGTCACCTAGTGCAG | 10900 fluorescence intensity (a.u.)
GAATTAAATGATGTGTGAATAATGGATGGCTAGGATGCAACGGAGTCACCTAGTGCAG | 9780 fluorescence intensity (a.u.)
TGTCCACTGAAATTGATTGGAGATCGATGTGATGGTCAAGCGGAGTCACCTAGTGCAG | 40200 fluorescence intensity (a.u.)
GGTGATTTGATTCAAATTCAATCCGATCCTTTGTTGGTTTCGGAGTCACCTAGTGCAG | 53400 fluorescence intensity (a.u.)
ATTAAAATTATGAAATTTTAATGATTCATTAATCTCAAGACGGAGTCACCTAGTGCAG | 14100 fluorescence intensity (a.u.)
TGTGATTGAGGGAGTTAATTAGGACAAGTTAATAAGTGGCCGGAGTCACCTAGTGCAG | 64500 fluorescence intensity (a.u.)
ACTAGCTAACTAAATTTGAAAGAGACTAGCTAGCTGCTTGCGGAGTCACCTAGTGCAG | 6300 fluorescence intensity (a.u.)
